Assay results: the OligoGym collection

target: ADRA2B; test: pooled miR-30 sensor sort-seq; sequence = guide strand; conditions: shRNA
Also: reference of the scale not given here.

Sequence	sensor-assay potency score (higher = more potent)
TACTCTGGCCTCAACAACCCAC	-0.575
TCGAGCGCCAGGTACACCTCGC	-0.894
TACACCTCGCACCACGTGCGCC	-1.33
TCCTGGTTGAGCTTGCACTGGG	-0.653
AAGATGGTGTAGATAACAGGGT	-0.352
TAACTTGAAATAGTGATTCTGT	0.986
TCATCTTAGACTGTTGCCGAGG	-0.739
TTCCAAATCTAGCAGGTCCATC	-1.43
TGTCCGTTGACCTCTCTGGCAG	-0.964
AAATCTAGCAGGTCCATCTGGC	-0.198
TTTATTGATAAAATAGCTCAGA	-0.103
AACGCCAATGACCACAGCCAGC	-1.54
TTGGAGTTGTACTCCAGCGCGC	-0.762
TTGAAATAGTGATTCTGTCTGC	0.106
TTCGAGTGTCCGTTGACCTCTC	0.0234
ATAACAGGGTTCAGTGAGCTGT	-0.793
TAGCGTAATAACTCAGACCTTT	0.245
TTTTTGGTTCTCTAGTGTGTTC	-1.08
TAGACAAGGATCATGATGAGGC	0.0762

target: ADRB1; test: as above; conditions: shRNA

Sequence	sensor-assay potency score (higher = more potent)
TGTCCACTGCTGAGACAGCGGC	-1.28
ACTGAGGTCCACAGCTCGCAGA	-1.49
TTGGTGACGAAGTCGCAGCACT	-0.788
TTGGGGTCGTTGTAGCAGCGGC	-1.11
TCGAGTCGCTGTCCGCCGCCGC	-1.38
TCGTCGTCGTCGTCCGAGGCGG	-1.56
TTGGTGAGCGTCTGCAGCCGCG	-1.38
TTGAGCGCCTTCTGCTCGCGCA	-1.01
TGTCGATCTTCTTCACCTGCTT	0.319
TCGCTGTCCGCCGCCGCCCCGC	-1.6
AAGAAGGAGCCGTACTCCCAGC	-1.16
TTGAAGAAGACGAAGAGGCGGT	0.771
TCTTCTTCACCTGCTTCTGGGC	-0.965
ACACACAGGGTCTCGATGCTGG	-0.4
ATGAGCAGCACGATGAGCGCCA	-0.267
ACGCACAGCACGTCCACTGAGG	-1.84
ACGAAGTCGCAGCACTTGGGGT	-1.34
TCGTCGTCGTCGTCGTCCGAGG	-1.7
TCCACTGAGGTCCACAGCTCGC	-1.74
GACATCGTCGTCGTCGTCGTCC	-1.45
TCCACTGCTGAGACAGCGGCTC	-1.08
